Bioassay records from PubChem BioAssay.
12-LOX inh – inhibitors of human 12S-lipoxygenase ALOX12; P18054; purified 12hLO, xylenol orange hydroperoxide absorbance; Potency, µM (series often up to 108 µM), for the others: at the highest dose activity change, negative = inhibition, hits mostly inhibitors; 580,000 compounds, 1.1% hits; AID 1671190; also: % is scaled to controls: 0 for no effect and ±100 for the full control effect
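Purified human 12hLO at 150 nM in 25 mM Hepes, 0.01% Triton X-100, pH 7.0, preincubated 15 min at room temperature with compound. Reaction started with 40 uM arachidonic acid, 30 min at room temperature. Hydroperoxide measured by Fe-xylenol orange, 573/405 nm absorbance ratio.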
EPAC2 agonist – agonists of human EPAC2 (RAPGEF4). Q8WZA2. 360,000 compounds, 0.079% hits. Potency, µM (titrated, usually from 154 µM), inactives show top-dose activation, usual class: activators. EPAC2 activation, biochemical qHTS; response scale: 100% = 6.5 mM cAMP response; also: nearly all actives have a fitted effect of over 50% in size
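qHTS, titration series. 100 nM EPAC2 / 250 nM Rap1B-BODIPY-GDP / 50 uM GDP; RT; ex 480/em 540 nm, 5-min reads to 30 min. Norm. to 6.5 mM cAMP = activation.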
EPAC1 antagonist – blocks human EPAC1 exchange factor; O95398; EPAC1 GEF assay, Rap1b-BODIPY-GDP exchange fluorescence; Potency, µM (top dose mostly 115 µM), for inactives: top-dose activity change, negative = inhibition, most hits filed as inhibitors; 360,000 compounds, 0.14% hits; AID 720709;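 also: plate controls were vehicle for no effect and positive control for full effect; nearly all actives have a fitted effect of over 50% in size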
USP1-UAF1 inh – USP1/UAF1 (human) deubiquitinase inhibition. 390,000 compounds, 0.23% hits. O94782. AID 743255. recombinant USP1/UAF1, Ub-Rhodamine cleavage fluorescence. Potency, µM (titrated, usually from 57.1 µM), for the others: at the top dose activity change, negative = inhibition, hits mostly inhibitors; also: % is scaled to controls: 0 for no effect and ±100 for the full control effect; nearly all actives have a fitted effect of over 60% in size
Target sequence (O94782 whole entry, looked up): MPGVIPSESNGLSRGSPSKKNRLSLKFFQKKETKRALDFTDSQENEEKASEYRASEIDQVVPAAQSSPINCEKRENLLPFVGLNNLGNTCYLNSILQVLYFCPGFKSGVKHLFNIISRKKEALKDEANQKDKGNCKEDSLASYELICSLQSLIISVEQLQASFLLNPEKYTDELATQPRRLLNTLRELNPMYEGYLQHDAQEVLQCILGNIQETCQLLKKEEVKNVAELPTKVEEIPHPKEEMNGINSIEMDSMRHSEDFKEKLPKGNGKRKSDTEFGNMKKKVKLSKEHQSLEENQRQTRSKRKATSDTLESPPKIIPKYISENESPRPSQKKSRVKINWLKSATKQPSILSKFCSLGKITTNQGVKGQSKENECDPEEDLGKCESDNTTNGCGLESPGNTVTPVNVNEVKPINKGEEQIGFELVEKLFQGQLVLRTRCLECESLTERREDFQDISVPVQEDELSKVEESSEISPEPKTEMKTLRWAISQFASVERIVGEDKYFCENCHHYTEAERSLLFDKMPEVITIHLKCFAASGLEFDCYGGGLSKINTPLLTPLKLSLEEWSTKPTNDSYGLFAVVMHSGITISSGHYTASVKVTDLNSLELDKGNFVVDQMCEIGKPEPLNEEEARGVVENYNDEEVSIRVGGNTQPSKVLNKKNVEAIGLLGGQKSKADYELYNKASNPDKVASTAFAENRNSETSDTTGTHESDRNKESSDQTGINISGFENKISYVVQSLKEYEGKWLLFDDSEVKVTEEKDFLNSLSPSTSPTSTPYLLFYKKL
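1 nM enzyme complex + cpd, 15 min RT; start with Ub-Rho 150nM final; kinetic fluorescence ex 480/em 540, 6 reads q60 s. Buffer 50mM HEPES pH 7.8, 0.5mM EDTA, 0.1 mg/ml BSA, 1mM TCEP, 0.01% Tween-20.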
EPAC1 agonist – agonists of human EPAC1; 360,000 compounds, 0.073% hits; Potency, µM (top dose mostly 154 µM), for inactives: at the top dose activation, most hits filed as activators; EPAC1 agonist qHTS, biochemical assay; response scale: 100% = response to 6.5 mM cAMP; O95398; also: nearly all actives have a fitted effect of over 60% in size
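EPAC1 100 nM, Rap1B–BODIPY-GDP 250 nM, unlabeled GDP 50 uM; compound titration; 5 min RT; kinetic read ex480/em540 at 5-min intervals ×30 min; data normalized to 6.5 mM cAMP agonist control.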
EPAC2 antagonist – EPAC2 (human) antagonism. Q8WZA2. Potency, µM (series often up to 114 µM), inactives show at the top dose activity, negative = inhibition, most hits filed as inhibitors. AID 720708. 360,000 compounds, 0.18% hits. EPAC2 GEF exchange of Rap1B-BODIPY-GDP, fluorescence; also: % is scaled to controls: 0 for no effect and ±100 for the full control effect; nearly all actives have a fitted effect of over 45% in size
The depositor's hits bear a star; ? = inconclusive; . = no result given; ! = repeats disagree; [ ] = dose if it differs, or a comment. Sampled rows, rich in hits. Any-hit rate of the full collection: about 1.3%. Calls follow the shape of the dose curve; as a rule, active = well fitted curve in the direction sought with a large enough effect; inconclusive = small, poorly fitted or top-dose-only effect, or another doubt; inactive = no such curve, though single readings can be large; an effect the other way counts as inactive or inconclusive. Potency is read from the fitted curve at half-maximal effect.

SMILES | 12-LOX inh | EPAC2 agonist | EPAC1 antagonist | USP1-UAF1 inh | EPAC1 agonist | EPAC2 antagonist
Cc1ccc(C)c(NC(=O)CCc2ncc(-c3ccc(F)cc3F)o2)c1 | -24.6% | . | . | . | . | .
Cc1ccc(Cn2cc(-c3ccncc3)cc2C(=O)NC2CC2)cc1 | 28.2µM* | . | . | . | . | .
COc1ccc(C2/C(=C(\O)c3cccc(OC)c3)C(=O)C(=O)N2c2ccccn2)cc1 (centres undefined) | ? | -4.2% | 15.0% | -10.4% | 4.5% | 9.4%
O=c1c(-c2ccco2)[n+]([O-])c2ccccc2n1OCc1ccccc1 | 39.8µM* | -18.0% | -2.1% | -9.9% | 0.1% | -18.7%
CCCN1CCCCC12Cc1ccccc1CN(C(=O)CCCC(=O)O)C2 (centres undefined) | -0.4%[6.33 µM] | . | . | . | . | .
C/C(=N/NC(N)=S)c1ccc(Br)s1 | 25.1µM* | -1.2% | 1.3% | -16.3% | -1.3% | -6.2%
C/C(=N\NC(=O)Cc1ccccc1)c1ccc(Br)s1 | 0.0% | 0.2% | -4.9% | -18.0% | 3.7% | 13.5%
CCCCn1nc(C(=O)Nc2nnc(C)s2)c2ccccc2c1=O | -4.5% | . | . | . | . | .
N#Cc1c(-c2ccccc2)nc(SCC(=O)Nc2ccccc2)[nH]c1=O | -28.5% | -10.8% | -26.6% | -9.6% | -7.0% | -6.2%
COc1cc(C=NNc2ccc(S(=O)(=O)Nc3ccccc3C(=O)O)cc2[N+](=O)[O-])ccc1O | ? | -16.3% | 89.1µM* | ? | -4.4% | ?
Cc1cccc(Cn2cc(/C=C/[N+](=O)[O-])c3ccccc32)c1 | ? | ? | 15.7% | ? | 14.6% | 29.4%
O=C(C[C@@H]1CCNC[C@@H]1Cc1cc(COc2ccccc2)on1)N1CCC(n2c(=O)[nH]c3ccccc32)CC1 | 9.7% | . | . | . | . | .
CC(=O)Nc1ccc(-c2csc(NC(C)(C)C)n2)c(F)c1 | 11.2µM* | . | . | . | . | .
Cc1cc(N2C(=O)C(O)=C(C(=O)c3ccco3)C2c2ccc([N+](=O)[O-])cc2)no1 (centres undefined) | 44.7µM* | -11.4% | ? | -8.3% | -8.6% | -19.2%
CN(C)c1ccc(N=Nc2ccc(S(N)(=O)=O)cc2)cc1 | -26.5% | -7.5% | -12.4% | -0.7% | -9.5% | -4.7%
Cc1ccc(-c2c(C)sc3nc[nH]c(=O)c23)cc1C | 13.6% | -1.0% | -29.5% | -18.5% | -3.7% | -2.9%
COCCN1C=C2C(=O)C(C)(OC(=O)CCC(=O)OC)C(=O)C(Br)=C2C=C1c1ccc(OC)cc1 (centres undefined) | . | 12.2% | -17.5% | 25.1µM* | 5.7% | 22.5%
CCOc1cccc(C(=O)NC(=S)Nc2cccc(C)c2)c1 | 20µM* | 2.6% | -5.7% | -6.9% | 16.9% | -10.5%
O=C1ON=C(c2ccc(Cl)cc2)/C1=C/c1ccc(O)cc1 | 31.6µM* | -8.4% | -16.2% | -18.1% | -6.6% | 6.1%
Cc1ccc(-n2ncc3c(NCCC4=CCCCC4)ncnc32)cc1 | 12.6µM* | . | . | -9.3% | . | .
CCCOC(=O)c1cc(-c2ccc(/C=C3/C(=O)N(C)C(=O)C(C#N)=C3C)o2)ccc1Cl | . | -11.6% | -0.5% | ? | -7.9% | 7.3%[57.1 µM]
COc1ccccc1NC(=S)NCCSc1ccc(C)cc1 | 44.7µM* | 21.9% | -15.7% | -5.0% | 9.8% | -16.2%
O=S(=O)(Nc1nccs1)c1ccc(NCc2cc(Br)cc(Br)c2O)cc1 | 5.4% | 5.6% | ? | -26.0% | -7.6% | 2.82µM*
Oc1ccc(C2=Nn3c(nnc3-c3ccco3)SC2)cc1O | 7.08µM* | 27.8% | 44.7µM* | -0.3% | -0.8% | ?
COCc1nc2nc(-c3ccccc3)c(-c3ccc(N4CCN(C)CC4)nc3)cc2n1C | 1.0%[176 µM] | . | . | . | . | .
SMILES | 12-LOX inh | EPAC2 agonist | EPAC1 antagonist | USP1-UAF1 inh | EPAC1 agonist | EPAC2 antagonist
Cc1cc(Cl)ccc1OC(C)C(=O)Nc1ccc(C(=O)Nc2ccccc2C(=O)O)cc1 (centres undefined) | 50.1µM* | 0.1% | -6.0% | ? | 3.9% | ?
COc1ccc(N2C(=O)CN(Cc3ccccc3OC)[C@H]3CS(=O)(=O)C[C@H]32)cc1Cl | -12.4% | . | . | . | . | .
CN1C(=O)Cc2cc(-c3csc(NC(C)(C)C)n3)ccc21 | 11.2µM* | . | . | . | . | .
CCNc1nc(-c2ccc(NC(C)=O)cc2F)cs1 | 7.08µM* | . | . | . | . | .
CCn1c(O)c(/C=N/N=C/c2ccc(OC)cc2)c2cc(C3=NNC(=O)CC3)ccc21 | -7.6% | 100µM* | ? | -15.3% | 10.8% | 11.1%
CCC(=O)N(C)CCCNC(=O)c1nc2ccccc2c(=O)[nH]1 | 24.9% | . | . | . | . | .
CC1(C)Cc2c(C#N)c(N3CCN(C(=O)c4ccco4)CC3)nc(-c3ccco3)c2CS1 | 2.4% | 7.9% | ? | ? | 12.0% | -1.7%
COC(=O)c1ccc(C2/C(=C(\O)c3ccc4c(c3)OCCO4)C(=O)C(=O)N2c2nnc(C)s2)cc1 (centres undefined) | ? | 5.4% | -14.0% | -19.0% | 4.0% | 2.9%
Cc1ccc(CN2CCN(c3nc4c([nH]3)c(=O)n(C)c(=O)n4C)CC2)cc1 | -8.9% | . | . | . | . | .
Cc1ccc2c(=O)cc(CSc3ccccc3)[nH]c2c1C | -27.1% | . | . | -26.6% | . | .
CC(=O)c1ccc(OCc2ccc(F)cc2)cc1 | 40.2% | . | . | . | . | .
CN(C)c1cccc(C(=O)NNc2c(Cl)cc(Cl)cc2Cl)c1 | 5.01µM* | . | . | . | . | .
FC(F)Sc1ccc(NC(=S)NCC2CCCCC2)cc1 | 15.8µM* | 14.4% | -7.9% | -8.9% | 5.7% | -1.7%
CCNC(=S)NCc1ccccc1 | -1.5% | . | . | . | . | .
COc1ccc(C)cc1NC(=O)C(C)N1CCOCC1 (centres undefined) | 11.2µM* | 1.8% | 4.8% | -30.1% | -5.2% | 5.8%
CS(=O)(=O)Nc1cccc(-c2cncnc2NCc2ccccc2)c1 | 39.8µM* | . | . | . | . | .
COCCCNC1=C(Cl)C(=O)c2ccccc2C1=O | -36.2% | 1.7% | -3.8% | ? | -2.2% | -21.4%
Cc1ccc(C)c(-c2ccc3ccccc3n2)c1 | 4.4% | . | . | . | . | .
CCSc1n[nH]c(=S)s1 | 44.7µM* | 5.8% | -5.6% | -23.6% | -0.2% | -5.6%
CCc1ccccc1NC(=O)CN(C)Cc1c(O)ccc2ccccc12 | ? | -6.9% | -2.3% | -19.6% | -10.7% | 6.1%
O=C1C=CC(=O)c2c(O)c(N3CCN(CCO)CC3)c(Cl)c(O)c21 | ? | 0.1% | 14.1µM* | 2.82µM* | -0.9% | ?
CCCC(=O)Nc1ccc2nc(N3CCN(C(=O)OCC)CC3)cc(C(=O)O)c2c1 | 7.94µM* | . | . | . | . | .
CCN1C(=NCCc2ccc(Br)cc2)N[C@@H](c2ccccc2)[C@H](C(=O)OC)[C@H]1C | 44.7µM* | 4.1% | 3.8% | ? | -8.9% | 3.1%
